# Results from the supplement of paper PMC8728848.
# Shown is part of a subset that was picked to be rich in the strongest signals.
# Key:
# Test in all cases: glycan array binding signal (z-score within array); higher = stronger binding
# Settings in all cases: glycan notation: IUPAC condensed, linker removed
# [1] = target: GalNAc(a1-3)GalNAc(b1-3)Gal(a1-4)Gal(b1-4)Glc
# Outline: (§1)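 Negative Z-scores can be read as non-binding. The Z-score is calculated within each array and then averaged across arrays of one protein sequence at different concentrations or buffers and across linkers. Arrays, 3228 in all, were curated from the Consortium for Functional Glycomics database and kept only where the protein sequence was available.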
# [2] = target: GalNAc(b1-3)Gal(a1-6)Gal(b1-4)Glc
# Outline: as §1
# GalNAc(b1-4)GlcNAc = target: GalNAc(b1-4)GlcNAc
# Outline: as §1
# [3] = target: Glc(a1-4)Glc(a1-4)Glc(a1-4)Glc
# Outline: as §1
# [4] = target: GlcNAc(a1-6)Gal(b1-4)GlcNAc
# Outline: as §1
# [5] = target: GlcNAc(b1-2)Gal(b1-3)GalNAc
# Outline: as §1
# [6] = target: GlcNAc(b1-2)Man(a1-3)[GlcNAc(b1-4)][GlcNAc(b1-2)Man(a1-6)]Man(b1-4)GlcNAc(b1-4)[Fuc(a1-6)]GlcNAc
# Outline: as §1
# [7] = target: GlcNAc(b1-3)Gal(b1-4)GlcNAc(b1-6)[GlcNAc(b1-3)Gal(b1-3)]GalNAc
# Outline: as §1
# [8] = target: GlcNAc(b1-4)Gal(b1-4)GlcNAc
# Outline: as §1
# [9] = target: GlcNAc(b1-4)GlcNAc(b1-4)GlcNAc(b1-4)GlcNAc(b1-4)GlcNAc
# Outline: as §1
# [10] = target: GlcNAc6S(b1-3)Gal(b1-4)GlcNAc
# Outline: as §1
# Kdn(a2-3)Gal(b1-4)Glc = target: Kdn(a2-3)Gal(b1-4)Glc
# Outline: as §1
# [11] = target: Neu5Ac(a2-3)Gal(b1-4)GlcNAc(b1-2)Man(a1-3)[GlcNAc(b1-2)Man(b1-4)GlcNAc(b1-2)Man(a1-6)]Man(b1-4)GlcNAc(b1-4)GlcNAc
# Outline: as §1
# [12] = target: Neu5Ac(a2-3)Gal(b1-4)GlcNAc(b1-3)Gal(b1-4)GlcNAc(b1-3)GalNAc
# Outline: as §1
# [13] = target: Neu5Ac(a2-3)Gal(b1-4)GlcNAc(b1-6)GalNAc
# Outline: as §1
# [14] = target: Neu5Ac(a2-3)Gal(b1-4)[Fuc(a1-3)]GlcNAc(b1-3)Gal
# Outline: as §1
# [15] = target: Neu5Ac(a2-3)[Neu5Ac(a2-6)]GalNAc
# Outline: as §1
# Neu5Ac(a2-6)Gal = target: Neu5Ac(a2-6)Gal
# Outline: as §1
# [16] = target: Neu5Ac(a2-6)Gal(b1-4)GlcNAc(b1-2)Man(a1-6)[GlcNAc(b1-2)Man(a1-3)]Man(b1-4)GlcNAc(b1-4)GlcNAc
# Outline: as §1
# [17] = target: Neu5Ac(a2-6)Gal(b1-4)GlcNAc(b1-2)Man(a1-6)[Man(a1-3)]Man(b1-4)GlcNAc(b1-4)GlcNAc
# Outline: as §1
# [18] = target: Neu5Ac(a2-6)Gal(b1-4)GlcNAc(b1-3)Gal(b1-4)GlcNAc(b1-3)[Neu5Ac(a2-6)Gal(b1-4)GlcNAc(b1-3)Gal(b1-4)GlcNAc(b1-6)]GalNAc
# Outline: as §1
# [19] = target: Neu5Ac(a2-6)Gal(b1-4)GlcNAc(b1-6)[Gal(b1-3)GlcNAc(b1-3)]Gal(b1-4)Glc
# Outline: as §1
# [20] = target: Neu5Ac(a2-6)Gal(b1-4)GlcNAc(b1-6)[Gal(b1-3)]GalNAc
# Outline: as §1
# [21] = target: Neu5Ac(a2-6)GlcNAc(b1-4)GlcNAc
# Outline: as §1
# [22] = target: Neu5Ac(a2-8)Neu5Ac(a2-3)Gal(b1-4)Glc
# Outline: as §1
# [23] = target: Neu5Gc(a2-3)Gal(b1-3)GlcNAc
# Outline: as §1
binder,measurement,setting,value
KILRGVCKKIMRTFLRRISKDILTGKK [NK2 (Sus scrofa)],glycan array binding signal (z-score),[1],-0.58
same,glycan array binding signal (z-score),[2],-0.616
same,glycan array binding signal (z-score),GalNAc(b1-4)GlcNAc,-0.865
same,glycan array binding signal (z-score),[3],0.05
same,glycan array binding signal (z-score),[4],-1.07
same,glycan array binding signal (z-score),[5],-0.471
same,glycan array binding signal (z-score),[6],-1.11
same,glycan array binding signal (z-score),[7],0.144
same,glycan array binding signal (z-score),[8],0.592
same,glycan array binding signal (z-score),[9],0.06
same,glycan array binding signal (z-score),[10],-0.015
same,glycan array binding signal (z-score),Kdn(a2-3)Gal(b1-4)Glc,0.105
same,glycan array binding signal (z-score),[11],-0.411
same,glycan array binding signal (z-score),[12],2.37
same,glycan array binding signal (z-score),[13],1.14
same,glycan array binding signal (z-score),[14],-0.39
same,glycan array binding signal (z-score),[15],0.24
same,glycan array binding signal (z-score),Neu5Ac(a2-6)Gal,-0.071
same,glycan array binding signal (z-score),[16],0.794
same,glycan array binding signal (z-score),[17],-0.656
same,glycan array binding signal (z-score),[18],0.794
same,glycan array binding signal (z-score),[19],-0.41
same,glycan array binding signal (z-score),[20],-1.1
same,glycan array binding signal (z-score),[21],-0.816
same,glycan array binding signal (z-score),[22],-0.889
same,glycan array binding signal (z-score),[23],-0.108
